HT1080 IDH1KD tx: HT-1080 IDH1 knockdown cell toxicity (counter line); Potency, µM (doses to about 46.1 µM), inactives show at the top dose activity, negative = toxicity, usual class: cytotoxic; AID 686971; actives 2% (n = 360,000); HT-1080 IDH1 knockdown viability, ATP luminescence, 48 h;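 also: potency is read from the fitted curve at half-maximal effect; 0% = DMSO wells and -100% = cell-free medium wells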
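Using the IDH1-knockdown HT-1080 line run in the same batch and compound series as the NT line, viability after 48 h at 37 °C was determined by CellTiter-Glo luminescence and expressed as % activity.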
DT40 TDP1 no CPT: qHTS for Inhibitors of human tyrosyl-DNA phosphodiesterase 1 (TDP1): qHTS in cells in absence of CPT; DT40 Tdp1-/- hTDP1 cells, no CPT, ATP luminescence, 48 h; actives 15% (n = 420,000); Potency, µM (series often up to 46.2 µM), for the others: top-dose activity change, negative = growth inhibition, actives largely listed as inhibitors; also: potency is read from the fitted curve at half-maximal effect; nearly all actives have a fitted effect of over 55% in size
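Camptothecin absent (DMSO only). Human TDP1-complemented DT40 knockout cells, 400 cells/well, 37 °C for minimum 48 hr; ATP measured via CellTiter-Glo, 30 min dark incubation, luminescence.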
ELG1 repair inh: inhibitors of ELG1-dependent DNA repair in HEK293T cells; HEK293T ELG1-luciferase reporter, luminescence, 16 h; DNA damage induced by 5-fluorouridine; Potency, µM (highest dose often 46.1 µM), without a hit: top-dose activity change, negative = inhibition, most hits filed as inhibitors; actives 2.3% (n = 330,000); AID 504467; also: potency is read from the fitted curve at half-maximal effect; nearly all actives have a fitted effect of over 55% in size
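DMSO vehicle served as the neutral condition. Each well held 2,000 cells given 5-fluorouridine plus compound; after 16 hr at 37 °C/5% CO2, ONE-Glo was added and luciferase measured 30 min later.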
IL-1B inflam inh: inhibitors of inflammasome signaling (IL-1 beta secretion). THP-1 LPS/ATP IL-1B secretion, AlphaLISA, 16 h; hits give low values. AID 743279. activity change, % at 57.5 µM. actives 4.7% (n = 360,000); in the data active = activity change below about -50%; inconclusive = mostly about -30% to -49%
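THP-1 cells pretreated 1 hr with compounds (up to 57.5 uM final), then stimulated with LPS (250 ng/mL final) plus ATP (1.25 mM final); secreted IL-1B measured by AlphaLISA after 16 hr, decreased signal indicating inhibition.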
HT1080-NT tox: kills 2HG-producing HT-1080-NT fibrosarcoma cells; HT-1080-NT fibrosarcoma viability, CellTiter-Glo ATP luminescence, 48 h; Potency, µM (series often up to 46.1 µM), for the others: top-dose activity, negative = less viability, hits mostly cytotoxic; actives 1.6% (n = 360,000);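 also: NT is the 2HG producing partner of a matched IDH1 knockdown line; potency is read from the fitted curve at half-maximal effect; 0% = DMSO-treated cells and -100% = media-only wells without cells; nearly all actives have a fitted effect of over 55% in size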
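Toxicity toward the 2HG-producing NT line was scored as %Activity, normalised to DMSO and no-cell wells, from CellTiter-Glo luminescence after 48 hours' treatment.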
DT40 TDP1 CPT: DT40-hTDP1 cell growth loss with CPT; chicken DT40 Tdp1-/-;hTDP1 cells + 20 nM CPT, ATP luminescence, 48 h; Potency, µM (doses to about 46.2 µM), for inactives: at the highest dose activity change, negative = growth inhibition, usual class: inhibitors; actives 12% (n = 420,000); also: potency is read from the fitted curve at half-maximal effect; nearly all actives have a fitted effect of over 55% in size
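Chicken DT40 Tdp1-/- cells complemented with human TDP1, 400 cells/well, exposed to compounds plus 20 nM camptothecin for at least 48 h at 37 C; viability read as ATP content by CellTiter-Glo luminescence.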
Active calls of the source: *; i = inactive; ? = inconclusive; · = no result shown; ! = a repeat was not active. An excerpt weighted towards active compounds, which were near 19% of everything screened. Unless noted, calls follow the shape of the dose curve; as a rule, active = well fitted curve in the direction sought with a large enough effect; inconclusive = small, poorly fitted or top-dose-only effect, or another doubt; inactive = no such curve, though single readings can be large; an effect the other way counts as inactive or inconclusive. Unless noted, % is scaled to controls: 0 for no effect and ±100 for the full control effect.

SMILES	HT1080 IDH1KD tx	DT40 TDP1 no CPT	ELG1 repair inh	IL-1B inflam inh	HT1080-NT tox	DT40 TDP1 CPT
CN(c1ccccc1)c1nc(N)c([N+](=O)[O-])c(N2CCCCC2)n1	-3%	?	6%	0	-13%	?
O=C(NC1CCCC1)c1cccc2c1C(=O)c1ccc(Cl)cc1S2(=O)=O	15%	-20%	19%	-1	6%	-4%
Cc1ccc(C(=O)N2CCN(S(=O)(=O)c3ccc(C)cc3)CC2)cc1	15%	-30%	-11%	-13	11%	-29%
O=C1CSC(=Nc2ccc(Cl)cc2)N1	6%	2%	2%	9	10%	7%
CCCSc1cc(NCCOC(C)=O)c([N+](=O)[O-])c2nonc12	-4%	?	-1%	14	-8%	-1%
C=CCn1c(SCC(=O)c2cccs2)nc2sc(C)cc2c1=O	?	21µM*	?	-23	-18%	?
Cn1c(=O)c2c(SC3CCCC3)nc(C3CC3)nc2n(C)c1=O	3%	21µM*	10%	32	8%	?
Cc1ccc(N2CC(C)Cn3c2nc2c3c(=O)n(CC(=O)O)c(=O)n2C)cc1 (stereo unspecified)	·	15%	·	·	·	0%
COc1ncc2nc(CCc3ccccc3)c(=O)n(C)c2n1	·	?	·	·	·	-15%
CCOc1ccccc1-c1noc(CSc2nnc(-c3ccccc3)n2-c2ccc(F)cc2)n1	·	13µM*	·	·	·	12µM*
COc1ccccc1N(CC(=O)NC1CCCCC1)S(=O)(=O)c1ccccc1	-13%	?	0%	-19	-14%	-24%
O=c1[nH]cnc2c1ncn2[C@H]1CC[C@@H](CO)O1	14%	12µM*!	·	0	30%	9.2µM*!
CC(=O)OC1CCC2(C)C(CCC3C2CC(=O)C2(C)C3CC(C3CCCC3=O)C2C(C)=O)C1 (stereo unspecified)	23%	?	·	4	15%	-12%
Cc1ccc(-n2nc3c(N4CCC(C(=O)NCc5ccc(C)o5)CC4)nnc(C)c3c2C)cc1	18µM*	?	-14%	-1	21µM*	23µM*
CCOC(=O)c1cc(-c2ccncc2)nc2c1c(C)nn2-c1ccccn1	-11%	16µM*	23µM*	-13	-22%	?
CC(C)(C)OC(=O)NCCc1nnc(S(=O)(=O)Cc2ccc(Cl)cc2Cl)o1	16µM*	2.6µM*	15%	-118*	18µM*	1.6µM*
CC(=O)Nc1c(C(=O)Nc2ccccc2F)oc2ccccc12	·	?	·	·	·	-16%
CN(Cc1ccccn1)C(=O)c1cc(COc2ccc(F)cc2Cl)on1	3%	23µM*	·	-7	2%	?
O=C(NCC1(c2ccccc2)CCCC1)C(=O)Nc1cccc(Br)c1	·	-29%	·	·	·	-8%
CC(O)CN(C)CC/C=C1/c2ccccc2CSc2ccccc21 (stereo unspecified)	1%	?	16%	-19	-8%	?
O=C(CNc1ccc(C(F)(F)F)cc1)Nc1cccc(S(=O)(=O)N2CCCCC2)c1	?	16µM*	·	-59*	?	?
O=C(CC1(O)C(=O)Nc2ccc(Br)cc21)c1ccccc1 (stereo unspecified)	-3%	26µM*	·	73	-19%	?
Clc1nccnc1N/N=C/c1ccc(Br)cc1	-27%	-25%	?	0	-29%	?
COc1ccccc1OCCCn1c(C2CC(=O)N(c3ccc(F)cc3)C2)nc2ccccc21 (stereo unspecified)	·	8.2µM*	·	·	·	?
CC1(Cc2ccccc2Cl)C(=O)Nc2c(Cl)ccc(Cl)c21 (stereo unspecified)	?	?	·	37	?	?
SMILES	HT1080 IDH1KD tx	DT40 TDP1 no CPT	ELG1 repair inh	IL-1B inflam inh	HT1080-NT tox	DT40 TDP1 CPT
O=C(NCCc1nc2ccccc2[nH]1)/C(=C/c1ccc2c(c1)OCO2)NC(=O)c1ccccc1Cl	6%	?	?	-84*	1%	?
Cc1ccc(NC(=O)C2CCN(S(=O)(=O)c3ccc4c(c3)NC(=O)C(C)S4)CC2)cc1Cl (stereo unspecified)	?	1.2µM*	13µM*	31	?	1.3µM*
CN1c2ccccc2Oc2nnc(Cl)cc21	2%	-22%	6%	-52*	12%	8%
CN(C)c1ccc(C=c2c3cc(O)ccc3n3c2cc(-c2ccccc2)[n+]3C)cc1	?	?	·	-105*	-27%	7.3µM*
COc1ccc(S(=O)(=O)NCCCn2ccnc2)cc1C(C)(C)C	1%	10%	3%	-18	5%	30%
CN1CCN(S(=O)(=O)c2ccc(N(C)Cc3c(F)cccc3Cl)nc2)CC1	8%	?	4%	9	0%	?
Cc1cc(C)n(Cc2ccc(NC(=O)c3ccc(COc4ccccc4Br)cc3)cc2)n1	?	29µM*	?	-75*	?	21µM*
O=c1c2ccccc2nc(-c2ccc(Cl)cc2)n1CCCCOc1ccc(F)cc1	·	-10%	·	·	·	-19%
CC[C@H](C)N(C)C(=O)c1cc2ccccc2c(-c2ccccc2Cl)n1	·	30µM*	·	·	·	?
COc1cc(-c2nc(S(=O)(=O)c3ccc(Cl)cc3)c(N3CCOCC3)o2)cc(OC)c1OC	-22%	16µM*	?	-29	21%	?
CCN(CC)C(=O)[C@H]1C[C@H](CC(=O)NC(C)(C)C)C(=O)N2CCc3c([nH]c4cc(CCC(=O)N(C)C)ccc34)[C@]12C	4%	-18%	18%	19	8%	0%
COC(=O)c1ccc(Nc2nc(N3CCOCC3)nc(N3CCOCC3)n2)cc1	0%	-24%	?	·	-2%	?
CCOC(=O)COc1cccc2c(=O)n(CC(=O)NCCc3ccccc3)ccc12	-1%	-3%	3%	-1	0%	-16%
Cc1ccc(CNCC(O)(c2ccc(F)cc2)c2ccc(F)cc2)cc1	-17%	?	-4%	-16	-21%	21µM*

Bioassay records as filed in PubChem BioAssay.
